Results filed as inconclusive are left out. Active and inactive are the calls of the source. Calls follow the shape of the dose curve; as a rule, active = well fitted inhibition curve with a large enough effect; inconclusive = small, poorly fitted or top-dose-only effect; inactive = flat fitted curve, though single readings scatter.
% is scaled to controls: 0 for no effect and ±100 for the full control effect.
Also: nearly all actives have a fitted effect of over 65% in size.

In the first assay the target is Glutathione peroxidase 1 (Homo sapiens) (UniProt P07203). In words: Primary qHTS Assay for Inhibitors of Recombinant Selenoprotein Glutathione Peroxidase 1 (GPX1) (AID 1845191). Particulars: recombinant GPX1, GR-coupled NADPH fluorescence, 15 min; series mostly up to 48.8 µM; activity, negative = inhibition: at the top concentration. The method, boiled down: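 GR-coupled readout: NADPH consumption tracked by fluorescence, ex 340/em 450 nm, at t=0 and after 15 min at RT. Final mix 10 nM GPX1, 1 mM GSH, 0.5 mM CHP, 0.5 mM NADPH, 100 nM GR, 0.01% BSA, following 30 min enzyme–compound preincubation.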
Glutathione peroxidase 1 (Homo sapiens), sequence (P07203 whole entry, looked up): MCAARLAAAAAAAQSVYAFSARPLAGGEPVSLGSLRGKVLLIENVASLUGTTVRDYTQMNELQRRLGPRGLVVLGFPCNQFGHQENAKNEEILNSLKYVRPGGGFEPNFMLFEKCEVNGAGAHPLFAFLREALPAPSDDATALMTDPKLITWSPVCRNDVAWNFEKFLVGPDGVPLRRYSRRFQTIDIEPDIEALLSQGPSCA
For orientation: qHTS replaces the single test concentration by a dilution series.
Take `C=C1C(=O)O[C@@H]2C/C(C)=C\C(=O)/C=C(\C)[C@@H](OC(=O)/C(C)=C\C)[C@H](O)[C@@H]12`: the “activity, negative = inhibition” value was -25.2% [at 27.7 µM] (inactive).
As to `C/C=C1\[C@H](O[C@@H]2O[C@H](CO)[C@@H](O)[C@H](O)[C@H]2O)OC=C2C(=O)OCCc3ccc(O)c(c3)Oc3ccc(cc3)CCOC(=O)C[C@H]21`, the “activity, negative = inhibition” value was -16.9% [at 15.3 µM] (inactive).
On to `C=CC(C)(C)c1[nH]c2cc3c(cc2c1CC1NC(=O)C2=CCCN2C1=O)C=CC(C)(C)O3` (stereo unspecified), for which the “activity, negative = inhibition” value was -25.6% [at 27.7 µM] (inactive).
`C=C1C(OC(C)=O)CCC2(C)CC3(OC)OC(=O)C(C)=C3CC12` (stereo unspecified): the “outcome” value was “inactive [at 27.7 µM]”.
Still for that read-out and setting: the value for `COc1ccc(-n2[nH]c(=O)c3[nH]c4cc(Cl)ccc4c(=O)c3c2=O)c(C)c1` was “inactive”.
As for `FC(F)(F)c1cc(-c2ncn(/C=C\c3nnco3)n2)cc(C(F)(F)F)c1`, the “activity, negative = inhibition” value was -5.69% (inactive).
As to `CC1(C)CCCC2(C)C(CO)C(CO)=CCC12` (stereo unspecified), the “activity, negative = inhibition” value is -7.11% (inactive).
With `COc1ccc(C2COc3cc(O)ccc3C2)c(O)c1` (stereo unspecified), the result was inactive.
Same read-out and setting: in the case of `CON(C)C(=O)[C@H](O)[C@H](Cc1ccccc1)NC(=O)c1cc2cc(Cl)ccc2[nH]1` it was “inactive”.
`COC(=O)CC1CC(c2ccc(O)cc2)=NO1` (stereo unspecified): the “activity, negative = inhibition” value is -28.9% (inactive).
In the case of `COc1cc2c3c(cc4ccccc4c3c1O)NC2=O`, the result was inactive.
Turning to `CN=C(N)NCCCCC/C=C(/C)CC(C)C1OC(=O)C(C)C(O)/C=C/C(C)C(O)CC(O)C(C)C(O)CCC(C)C(O)CC2(O)OC(CC(OC(=O)CC(=O)O)CC(O)CC(O)C(C)C(O)/C(C)=C/CCC1C)CC(O)C2O` (stereo unspecified), the “activity, negative = inhibition” value is -18.3% [at 15.3 µM] (inactive).
`COc1ccc([C@@]2(O)c3c(ccc4c3OC(C)(CCC=C(C)C)C=C4)NC(=O)[C@@H]2OC)cc1` (stereo partly specified): the “activity, negative = inhibition” value was -19.7% [at 27.7 µM] (inactive).
Consider `Cc1cc(C)c2c(N)c(C(=O)NCc3ccc(Cl)cc3)sc2n1`, for which the “activity, negative = inhibition” value was -1.22% (inactive).
Consider `COC(=O)N[C@@H](C)CNc1nccc(-c2cn(C(C)C)nc2-c2cc(Cl)cc(NS(C)(=O)=O)c2F)n1`, for which the Potency result is “inactive”.
On to `CCC(C)/C=C(C)/C=C/c1cc2c(cn1)C(=O)C(C)(OC(C)=O)C(O)=C2Cl` (stereo unspecified), for which the “activity, negative = inhibition” value is 0.998% [at 27.7 µM] (inactive).
On the same count and under the same terms, the value for `C/C=C/C=C/C=C/C(=O)OC1C=C(C=O)C(O)(C(=O)O)C2(C)CCCC(C)(C)C12` (stereo unspecified) was -8.88% [at 27.7 µM] (inactive).
Same read-out and setting: in the case of `OC/C=C/c1ccc(O[C@@H]2O[C@H](CO)[C@@H](O)[C@H](O)[C@H]2O)cc1` it was -3.45% [at 27.7 µM] (inactive); in that of `C=C1CCC2C(C)(C)CCC[C@]2(C)[C@H]1C/C=C(\CO)C(=O)C(=O)O` (stereo partly specified), -15.5% [at 27.7 µM] (inactive).

For a further assay, the target named is Phospholipid hydroperoxide glutathione peroxidase GPX4 (Homo sapiens) (UniProt P36969). In words: Primary qHTS Assay for Inhibitors of Recombinant Selenoprotein Glutathione Peroxidase 4 (GPX4) (AID 1845192). Also: potency is read from the fitted curve at half-maximal effect. The note with it: recombinant GPX4, GR-coupled NADPH fluorescence, 15 min; series mostly up to 50 µM; activity change, negative = inhibition: at the top concentration. The method, boiled down: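 Steps: GPX4 plus compound, 30 min RT; add GR/GSH/NADPH master mix; start with cumene hydroperoxide; read 340/450 nm fluorescence at 0 and 15 min. Finals were 200 nM GPX4, 1 mM GSH, 0.5 mM CHP, 0.5 mM NADPH, 100 nM GR.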
Phospholipid hydroperoxide glutathione peroxidase GPX4 (Homo sapiens), sequence (P36969 whole entry, looked up): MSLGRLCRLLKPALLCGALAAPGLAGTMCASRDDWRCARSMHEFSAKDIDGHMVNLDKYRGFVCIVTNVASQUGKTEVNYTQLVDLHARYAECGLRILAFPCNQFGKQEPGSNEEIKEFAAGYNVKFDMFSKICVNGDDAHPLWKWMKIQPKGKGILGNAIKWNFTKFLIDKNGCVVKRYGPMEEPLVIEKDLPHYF
Turning to `OC1CCC(Nc2ncc3nc(Nc4c(F)cc(F)cc4F)n([C@H]4CCOC4)c3n2)CC1` (stereo partly specified), the Potency was 20.2 µM (active).
Consider `CC(=O)O[C@H]1C(=O)[C@@]2(C)[C@H]([C@H](OC(=O)c3ccccc3)[C@]3(O)C[C@H](OC(=O)[C@H](O)[C@@H](NC(=O)c4ccccc4)c4ccccc4)C(C)=C1C3(C)C)[C@]1(OC(C)=O)CO[C@@H]1C[C@@H]2O`, for which the “activity change, negative = inhibition” value was -5.6% [at 15.3 µM] (inactive).
For the compound `COc1ccc2c(OC)c3ccoc3nc2c1OC`, the result was inactive.
In the case of `CC(c1ncncc1F)C(O)(Cn1cncn1)c1ccc(F)cc1F` (stereo unspecified), the “activity change, negative = inhibition” value is 4.97% (inactive).
As for `Cc1c(C(=O)Nc2ccc(N3CC(C)OC(C)C3)nc2)cccc1-c1ccc(OC(F)(F)F)cc1` (stereo unspecified), the “activity change, negative = inhibition” value was 5.89% (inactive).
On the same count and under the same terms, in the case of `C=CC(C)(C)c1[nH]c2cc3c(cc2c1CC1NC(=O)C2=CCCN2C1=O)C=CC(C)(C)O3` (stereo unspecified) it was -19.5% [at 27.8 µM] (inactive); in that of `C=C1C(OC(C)=O)CCC2(C)CC3(OC)OC(=O)C(C)=C3CC12` (stereo unspecified), -1.59% [at 27.8 µM] (inactive).
On to `CC1=C(/C=C/C(C)=C\C=C\C(C)=C/C(=O)O)C(C)(C)CCC1`, for which the “activity change, negative = inhibition” value was 13.2% (inactive).
On the same count and under the same terms, in the case of `COC(=O)N[C@H](C(=O)N1[C@@H]2CC[C@@H](C2)[C@H]1c1nc2ccc(-c3ccc4c(c3)C(F)(F)c3cc(-c5cnc([C@@H]6CCC7(CC7)N6C(=O)[C@@H](NC(=O)OC)C(C)C)[nH]5)ccc3-4)cc2[nH]1)C(C)C` it was -27.6% [at 27.8 µM] (inactive); in that of `C=C[C@H]1CN2CC[C@H]1C[C@@H]2C(O)c1ccnc2ccc(OC)cc12` (stereo partly specified), -23.9% [at 27.8 µM] (inactive); in that of `COc1ccc(-n2[nH]c(=O)c3[nH]c4cc(Cl)ccc4c(=O)c3c2=O)c(C)c1`, -24.2% (inactive).
In the case of `Cc1cn(C2C=CC(CO)O2)c(=O)[nH]c1=O` (stereo unspecified), the result was inactive.
For the compound `CC1(c2nc3c(C(N)=O)cccc3[nH]2)CCCN1` (stereo unspecified), the “activity change, negative = inhibition” value is 4.53% (inactive).
Turning to `Cn1nc(C(C)(C)C)cc1C(=O)NC(Cc1cccc(Cl)c1)C(=O)NCC#N` (stereo unspecified), the “activity change, negative = inhibition” value is -0.736% (inactive).
As for `COc1nc2sc(C(=O)NC3CC3)c(N)c2c(C)c1Cl`, the “activity change, negative = inhibition” value is -12.5% (inactive).
As to `CC1(C)CCCC2(C)C(CO)C(CO)=CCC12` (stereo unspecified), the “activity change, negative = inhibition” value is -11.4% (inactive).
Same read-out and setting: in the case of `COc1ccc(C2COc3cc(O)ccc3C2)c(O)c1` (stereo unspecified) it was 1.18% (inactive).
On to `O=[N+]([O-])c1cn2c(n1)OCC(OCc1ccc(OC(F)(F)F)cc1)C2` (stereo unspecified), for which the “activity change, negative = inhibition” value was 1.7% (inactive).
Turning to `NC(=O)C(CCC(F)(F)F)N(Cc1ccc(-c2ncon2)cc1F)S(=O)(=O)c1ccc(Cl)cc1` (stereo unspecified), the “activity change, negative = inhibition” value is -7.71% (inactive).
Consider `CON(C)C(=O)[C@H](O)[C@H](Cc1ccccc1)NC(=O)c1cc2cc(Cl)ccc2[nH]1`, for which the “activity change, negative = inhibition” value was -10.5% (inactive).
Still for that read-out and setting: the value for `Cc1ccc(F)cc1C(=O)Nc1ccc(C(=O)N2Cc3cccn3Cc3ccccc32)c(Cl)c1` was -15.3% (inactive); that for `COC(=O)CC1CC(c2ccc(O)cc2)=NO1` (stereo unspecified) was -0.325% (inactive).
Consider `CS(=O)(=O)NCC1CCC(Nc2nc3c(s2)CCSc2ccccc2-3)CC1` (stereo unspecified), for which the “activity change, negative = inhibition” value is 4.87% (inactive).
Still for that read-out and setting: in the case of `O=C(Nc1ccc(Cl)cc1F)c1ccccc1O` it was -16.3% (inactive); in that of `CN=C(N)NCCCCC/C=C(/C)CC(C)C1OC(=O)C(C)C(O)/C=C/C(C)C(O)CC(O)C(C)C(O)CCC(C)C(O)CC2(O)OC(CC(OC(=O)CC(=O)O)CC(O)CC(O)C(C)C(O)/C(C)=C/CCC1C)CC(O)C2O` (stereo unspecified), -8.92% [at 15.3 µM] (inactive); in that of `CNC(C)C(=O)NC(C(=O)N1CCCC1c1nc(C(=O)c2ccc(F)cc2)cs1)C1CCCCC1` (stereo unspecified), -5.23% (inactive).
For the compound `COc1ccc([C@@]2(O)c3c(ccc4c3OC(C)(CCC=C(C)C)C=C4)NC(=O)[C@@H]2OC)cc1` (stereo partly specified), the “activity change, negative = inhibition” value is -21% [at 27.8 µM] (inactive).
On the same count and under the same terms, the value for `OCC1OC(Oc2cc(O)cc(/C=C/c3ccc(O)cc3)c2)C(O)C(O)C1O` (stereo unspecified) was -0.688% [at 27.8 µM] (inactive).
For the compound `Cn1nnc(-c2ccc(-c3ccc(N4C[C@H](COP(=O)(O)O)OC4=O)cc3F)cn2)n1`, the Potency is 22.7 µM (active).
Turning to `OC/C=C/c1ccc(O[C@@H]2O[C@H](CO)[C@@H](O)[C@H](O)[C@H]2O)cc1`, the “outcome” value is “inactive [at 27.8 µM]”.
On to `COc1cc2oc(-c3ccc(O)cc3O)cc2c(OC)c1CC=C(C)C`, for which the “activity change, negative = inhibition” value was -26.5% [at 27.8 µM] (inactive).
As for `C=C1CCC2C(C)(C)CCC[C@]2(C)[C@H]1C/C=C(\CO)C(=O)C(=O)O` (stereo partly specified), the “activity change, negative = inhibition” value was -0.809% [at 27.8 µM] (inactive).

Values taken from PubChem BioAssay (NCATS).
